Results taken from PubChem BioAssay (EPA / NIEHS).
Inconclusive results are not listed. Calls of active or inactive are those of the source. How the source made its calls, unless noted: active means hit-call score of the fitted dose curve at least 0.9, where 1 is the maximum; inactive means score below 0.9.

Key:
[1] = biological target: Nucleoli Translocation, AR (gene 367) (UniProt P10275); experiment: UPITT_HCI_U2OS_AR_TIF2_Nucleoli_Antagonist: University of Pittsburgh U2OS Androgen Receptor-Transcriptional Intermediary Factor 2 (AR-TIF2) Antagonism High Content Imaging Assay for Nucleoli Translocation (AID 2283997; active means hit-call score of the fitted dose curve at least 0.9, where 1 is the maximum)
Sequence of Nucleoli Translocation, AR (gene 367) (P10275 whole entry, looked up): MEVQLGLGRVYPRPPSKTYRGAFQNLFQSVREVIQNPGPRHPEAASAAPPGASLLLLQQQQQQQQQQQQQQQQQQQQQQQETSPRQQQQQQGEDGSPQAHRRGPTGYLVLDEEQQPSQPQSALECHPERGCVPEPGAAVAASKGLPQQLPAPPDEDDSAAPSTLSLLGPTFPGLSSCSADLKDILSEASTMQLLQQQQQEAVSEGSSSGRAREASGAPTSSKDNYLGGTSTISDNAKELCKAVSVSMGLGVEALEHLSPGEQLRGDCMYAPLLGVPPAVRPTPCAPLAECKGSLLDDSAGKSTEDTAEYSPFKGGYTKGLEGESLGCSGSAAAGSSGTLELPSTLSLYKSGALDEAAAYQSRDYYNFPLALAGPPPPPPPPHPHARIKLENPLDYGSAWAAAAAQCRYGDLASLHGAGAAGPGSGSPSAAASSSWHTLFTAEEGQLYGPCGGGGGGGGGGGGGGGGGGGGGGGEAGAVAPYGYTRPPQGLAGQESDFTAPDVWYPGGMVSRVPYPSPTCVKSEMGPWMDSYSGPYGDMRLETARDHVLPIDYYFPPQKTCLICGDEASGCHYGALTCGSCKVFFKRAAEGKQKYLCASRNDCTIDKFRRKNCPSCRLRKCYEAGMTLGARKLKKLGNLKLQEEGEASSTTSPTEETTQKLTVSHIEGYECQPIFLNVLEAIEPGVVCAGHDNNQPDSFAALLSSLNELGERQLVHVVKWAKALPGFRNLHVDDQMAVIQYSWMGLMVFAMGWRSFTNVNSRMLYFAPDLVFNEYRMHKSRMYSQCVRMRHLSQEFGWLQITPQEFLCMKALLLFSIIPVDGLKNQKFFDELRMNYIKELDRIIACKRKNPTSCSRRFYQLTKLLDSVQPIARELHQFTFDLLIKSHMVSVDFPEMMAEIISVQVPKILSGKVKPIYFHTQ
Procedure, shortened: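 Measured quantity was AR-RFP fluorescence localized to nucleoli in engineered U2OS cells also bearing TIF2-GFP, acquired on automated high-content imagers. Primary testing used 20 uM compound; actives were confirmed in triplicate wells.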

[2] = biological target: Nucleoli Translocation, AR (gene 367) (UniProt P10275); experiment: UPITT_HCI_U2OS_AR_TIF2_Nucleoli_Agonist: University of Pittsburgh U2OS Androgen Receptor-Transcriptional Intermediary Factor 2 (AR-TIF2) Agonism High Content Imaging Assay for Nucleoli Translocation (AID 2283998; active means hit-call score of the fitted dose curve at least 0.9, where 1 is the maximum)
Procedure, shortened: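 Red-tagged human androgen receptor co-expressed with GFP-tagged TIF2 serves as the binding reporter. Primary testing used 20 uM final (0.2% DMSO); follow-up dose response covered 0.195 to 50 uM final (0.5% DMSO).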

[3] = biological target: Ratio of Nucleoli Translocation and Cytoplasm, AR (gene 367) (UniProt P10275); experiment: UPITT_HCI_U2OS_AR_TIF2_Nucleoli_Cytoplasm_Ratio_Agonist: University of Pittsburgh U2OS Androgen Receptor-Transcriptional Intermediary Factor 2 (AR-TIF2) Agonism High Content Imaging Assay for Ratio of Nucleoli Translocation and Cytoplasm (AID 2284000; active means hit-call score of the fitted dose curve at least 0.9, where 1 is the maximum;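 further: hits raise the red nucleolar to cytoplasm ratio above vehicle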)
Sequence of Ratio of Nucleoli Translocation and Cytoplasm, AR (gene 367) (P10275 whole entry, looked up): as above
Procedure, shortened: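 Read-out first: nucleolar-to-cytoplasm ratio of red (AR-RFP) signal, quantified by high-content imaging in U2OS cells co-expressing TIF2-GFP. Activity is scored as signal increase over DMSO. Single-point screening used 20 uM final (0.2% DMSO).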

[4] = TOX21_TR_RXR_BLA_Antagonist_Followup_viability: Viability Assessment in the Tox21 Thyroid Hormone Receptor beta Retinoid X Receptor alpha (RXRa) Antagonism Beta-lactamase (BLA) Follow-Up Assay (AID 2283979; active means hit-call score of the fitted dose curve at least 0.9, where 1 is the maximum)
Procedure, shortened: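 Follow-up compounds (11 concentrations, triplicate) were incubated 16 h at 37C/5% CO2 with HEK293T RXRa-bla cells seeded at 2,500/well in charcoal-stripped-serum medium. ATP content by CellTiter-Glo luminescence gave viability; curves fitted in both directions against DMSO.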

[5] = CCTE_Shafer_MEA_acute_spike_number: CCTE's Neural Acute Assay for Total Number of Spikes, Shafer Lab (AID 2284008);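 on AC50: curve fitted for decrease in spike count so AC50 reflects inhibitors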
Procedure, shortened: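 Cortical neurons from rat, matured to DIV 13 or 15 on microelectrode arrays, are recorded at 37 C before and during 40-min exposure to 0.03-40 uM compound. Wells need >/= 10 active electrodes.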

[6] = CCTE_Shafer_MEA_acute_firing_rate_mean: CCTE's Neural Acute Assay for Mean Firing Rate, Shafer Lab (AID 2284009);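 further: analyzed for loss of signal so actives lower firing rate relative to DMSO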
Procedure, shortened: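 Percent change in well-mean firing rate was derived from extracellular spikes detected at 8x rms noise (300-5000 Hz band-pass) before and after a 40-min compound exposure. Cultures were primary rat cortical neurons, tested at 0.03-40 uM.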

[7] = CCTE_Simmons_MITO_basal_resp_rate: CCTE's HepG2 Seahorse XF Respirometric Screening Assay at Basal Respiratory State, Simmons Lab (AID 2284001); conditions: actives raise or lower the signal
Procedure, shortened: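 HepG2 respirometry; 7-pt titration 125 nM–100 uM final; kinetic OCR at 6 min intervals for 72 min; n=3 biological, technical singles; DMSO baseline, gain or loss fit; fenpyroximate (decrease) and 2,4-DNP (increase) controls.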

[8] = CCTE_Simmons_MITO_max_resp_rate: CCTE's HepG2 Seahorse XF Respirometric Screening Assay at Maximal Respiratory State [uncoupled], Simmons Lab (AID 2284002); conditions: actives raise or lower the signal
Procedure, shortened: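 Maximal respiration in HepG2 cells is recorded as OCR by Seahorse XF following FCCP injection. Compounds span 125 nM–100 uM final; activity is called in either direction against DMSO.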

[9] = CCTE_Simmons_MITO_inhib_resp_rate: CCTE's HepG2 Seahorse XF Respirometric Screening Assay at Inhibited Respiratory State [full ETC block], Simmons Lab (AID 2284006); conditions: actives raise or lower the signal
Procedure, shortened: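 HepG2 cells on Seahorse XF96; oxygen consumption measured after test compound, then FCCP, then rotenone/antimycin A injections over 72 min. Test chemicals at 7 concentrations, 125 nM–100 uM final. OCR fitted bidirectionally versus DMSO.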

[10] = CCTE_Simmons_MITO_viability: CellTiter-Glo Viability Assessment for CCTE's HepG2 Seahorse XF Respirometric Screening Assay [post-hoc], Simmons Lab (AID 2284007; active means hit-call score of the fitted dose curve at least 0.9, where 1 is the maximum)
Procedure, shortened: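 HepG2 cells from the Seahorse XF respirometry run were exposed 90 min to a 7-point series, 125 nM–100 uM final, DMSO vehicle; ATP content then read by luciferase luminescence. Three biological replicates, technical singles; loss of signal fitted versus DMSO.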

DIO1 (gene 1733) = experiment: CCTE_GLTED_hDIO1: CCTE's human Deiodinase 1 (DIO1) Inhibition Assay, Great Lakes Toxicology and Ecology Division (GLTED) Lab (AID 2283987; active means hit-call score of the fitted dose curve at least 0.9, where 1 is the maximum;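 further: isolated human DIO1 enzyme in a cell-free setup rather than cells; enzyme activity read as free iodide liberated from substrate via Sandell-Kolthoff colorimetry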)
Procedure, shortened: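 Cell-free hDIO1 assay, triplicate plates. Absorbance of the Sandell-Kolthoff reaction reports enzyme-liberated iodide; iodinated chemicals or nitrite, iron and thiocyanate may interfere.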

[11] = CCTE_Harrill_HTTr_Viability_DMEM_24hr: (Pilot) CCTE's 24-hour Cell Viability Assessment for the High-Throughput Transcriptomics (HTTr) Platform, in MCF-7 cells cultured in DMEM + 10% fetal bovine serum, Harrill Lab (AID 2283975)
Procedure, shortened: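 MCF-7 cells in DMEM with 10% FBS exposed for 24 hours to an eight-point dilution series. Membrane integrity by propidium iodide exclusion with high content imaging; bidirectional fit against DMSO.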

[12] = CCTE_Harrill_HTTr_Viability_PRF_DMEM_6hr: (Pilot) CCTE's 6-hour Cell Viability Assessment for the High-Throughput Transcriptomics (HTTr) Platform, in MCF-7 cells cultured phenol red-free DMEM + 10% charcoal-stripped fetal bovine serum, Harrill Lab (AID 2283976)
Procedure, shortened: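 MCF-7 cells in phenol red-free DMEM with 10% charcoal-stripped FBS exposed 6 hours to an eight-point dilution series. Propidium iodide exclusion imaged; curves fitted bidirectionally against DMSO.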

[13] = CCTE_Harrill_HTTr_Viability_PRF_DMEM_12hr: (Pilot) CCTE's 12-hour Cell Viability Assessment for the High-Throughput Transcriptomics (HTTr) Platform, in MCF-7 cells cultured in phenol red-free DMEM + 10% charcoal-stripped fetal bovine serum, Harrill Lab (AID 2283977)
Procedure, shortened: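 MCF-7 cells in phenol red-free DMEM with 10% charcoal-stripped FBS exposed 12 hours to an eight-point dilution series. Viability assessed by high-content imaging of propidium iodide exclusion; bidirectional fit versus DMSO.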

[14] = CCTE_Harrill_HTTr_Viability_PRF_DMEM_24hr: (Pilot) CCTE's 24-hour Cell Viability Assessment for the High-Throughput Transcriptomics (HTTr) Platform, in MCF-7 cells cultured in phenol red-free DMEM + 10% charcoal-stripped fetal bovine serum, Harrill Lab (AID 2283980)
Procedure, shortened: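 MCF-7 cells in phenol red-free DMEM with 10% charcoal-stripped FBS, eight-point dilution series, 24 h exposure. Membrane integrity by propidium iodide exclusion with high content imaging; bidirectional fit vs DMSO.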

[15] = CCTE_Harrill_HTTr_Apoptosis_DMEM_6hr: (Pilot) CCTE's 6-hour Apoptosis Assessment for the High-Throughput Transcriptomics (HTTr) Platform, in MCF-7 cells cultured in DMEM + 10% fetal bovine serum, Harrill Lab (AID 2283981)
Procedure, shortened: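 Caspase-3/7 activation read by high content imaging with CellEvent Caspase 3/7 Green in MCF-7 cells (DMEM + 10% FBS), 6 h after dosing; eight-point dilution series. Bidirectional fitting relative to DMSO baseline.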

[16] = CCTE_Harrill_HTTr_Apoptosis_DMEM_12hr: (Pilot) CCTE's 12-hour Apoptosis Assessment for the High-Throughput Transcriptomics (HTTr) Platform, in MCF-7 cells cultured in DMEM + 10% fetal bovine serum, Harrill Lab (AID 2283982)
Procedure, shortened: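 MCF-7 cells in DMEM + 10% FBS, exposed 12 h to an eight-point dilution series; caspase-3/7 activation imaged with CellEvent Green. Bidirectional fit versus DMSO.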

[17] = CCTE_Harrill_HTTr_Apoptosis_DMEM_24hr: (Pilot) CCTE's 24-hour Apoptosis Assessment for the High-Throughput Transcriptomics (HTTr) Platform, in MCF-7 cells cultured in DMEM + 10% fetal bovine serum, Harrill Lab (AID 2283983)
Procedure, shortened: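 MCF-7 cells in DMEM + 10% FBS, eight-point dilution series, 24 h exposure. Caspase-3/7 activation imaged by high-content imaging with CellEvent Caspase 3/7 Green. Bidirectional curve fitting against DMSO baseline.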

[18] = CCTE_Harrill_HTTr_Apoptosis_PRF_DMEM_6hr: (Pilot) CCTE's 6-hour Apoptosis Assessment for the High-Throughput Transcriptomics (HTTr) Platform, in MCF-7 cells cultured phenol red-free DMEM + 10% charcoal-stripped fetal bovine serum, Harrill Lab (AID 2283984)
Procedure, shortened: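 MCF-7 cells in phenol red-free DMEM + 10% charcoal-stripped FBS, eight-point dilution series, 6 h exposure. Caspase-3/7 activation imaged by high-content imaging with CellEvent Caspase 3/7 Green; bidirectional fit versus DMSO baseline.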

[19] = CCTE_Harrill_HTTr_Apoptosis_PRF_DMEM_24hr: (Pilot) CCTE's 24-hour Apoptosis Assessment for the High-Throughput Transcriptomics (HTTr) Platform, in MCF-7 cells cultured in phenol red-free DMEM + 10% charcoal-stripped fetal bovine serum, Harrill Lab (AID 2283986)
Procedure, shortened: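 MCF-7 cells in phenol red-free DMEM with 10% charcoal-stripped FBS, exposed 24 h across an eight-point dilution series. Caspase-3/7 activation imaged with CellEvent Green by high content imaging; bidirectional fitting against DMSO.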

Measured: AC50

CCCC(=O)OCCC(C)C
inactive: [1] | [2] | [3]

COc1cc(C(=O)NC2CCN(C)CC2)ccc1Nc1ncc2c(n1)N(C1CCCC1)CC(F)(F)C(=O)N2C
inactive: [1] | [3]
active: [4] 26 µM | [2] 46.5 µM | [5] 7.05 µM | [6] 7.05 µM

CCCCOC(=O)c1ccc(O)cc1
inactive: [1] | [2] | [3] | [9] | [10] | [5] | [6]
active: [7] 23.7 µM | [8] 50 µM

CCCCCCCCOC(=O)c1cc(O)c(O)c(O)c1
inactive: [9]
active: DIO1 (gene 1733) 101 µM | [7] 13.6 µM | [8] 11.5 µM | [5] 4.46 µM | [6] 4.46 µM

O=c1c(-c2ccc(O)cc2)coc2cc(O)cc(O)c12
inactive: [1] | [2] | [3]
active: DIO1 (gene 1733) 2.42 µM

OC12N=C(c3ccccc3)SC1Cc1cc(Cl)ccc12 (configuration not stated)
active: DIO1 (gene 1733) 21.1 µM | [5] 6.83 µM | [6] 6.86 µM
inactive: [7] | [8] | [9] | [10]

CC(C)(c1cc(Br)c(O)c(Br)c1)c1cc(Br)c(O)c(Br)c1
active: DIO1 (gene 1733) 37.6 µM | [7] 4.5 µM | [8] 6.61 µM
inactive: [9] | [10] | [5] | [6]

COCC(C)OCC(C)OCC(C)O (configuration not stated)
inactive: [1] | [2] | [3]

CC1(C)NC(=O)N(c2ccc([N+](=O)[O-])c(C(F)(F)F)c2)C1=O
inactive: [11] | [12] | [13] | [14] | [15] | [16] | [17] | [18] | [19] | [9] | [10]
active: [7] 37.2 µM | [8] 33.8 µM

CCCCCCCCCCCC[N+](C)(C)C
active: DIO1 (gene 1733) 83.2 µM | [8] 37.8 µM
inactive: [9] | [10]

CN(C[C@@H](CC[N+]12CCC(C3CCCCC3)(CC1)CC2)c1ccc(Cl)c(Cl)c1)C(=O)c1cc(C(F)(F)F)cc(C(F)(F)F)c1
active: DIO1 (gene 1733) 57.6 µM | [1] 50 µM | [3] 50 µM | [5] 0.273 µM | [6] 0.273 µM
